Assay outcomes as filed in PubChem.
Rv3671c protease: Rv3671c serine protease inhibitors, primary screen, biochemical, fluorescence polarization, M. tuberculosis H37Rv; P9WHR9; AID 2606, 2010; 320,000 compounds, 0.048% hits; inhibition, % at 5.96 µM; in the data active means inhibition above about 38%;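 further: extracellular domain of Rv3671c used as enzyme; 0% = enzyme with DMSO and 100% = no enzyme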
Target sequence (P9WHR9 whole entry, looked up, the tested form may be a part): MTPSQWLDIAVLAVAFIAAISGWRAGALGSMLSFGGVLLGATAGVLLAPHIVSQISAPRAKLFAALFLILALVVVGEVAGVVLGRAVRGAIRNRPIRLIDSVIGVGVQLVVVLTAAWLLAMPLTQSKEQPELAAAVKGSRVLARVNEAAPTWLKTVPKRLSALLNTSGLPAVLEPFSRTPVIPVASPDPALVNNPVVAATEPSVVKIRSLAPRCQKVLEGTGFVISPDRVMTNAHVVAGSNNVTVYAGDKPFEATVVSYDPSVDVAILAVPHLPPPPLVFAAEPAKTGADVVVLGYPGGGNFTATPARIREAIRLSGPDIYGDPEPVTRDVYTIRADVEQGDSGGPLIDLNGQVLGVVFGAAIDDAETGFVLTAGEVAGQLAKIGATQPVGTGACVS
FadD28 binding: inhibitors of FadD28 bisubstrate probe binding, primary screen, biochemical, fluorescence polarization, single point; inhibition, % at 12.5 µM; Mycobacterium tuberculosis FadD28 fatty-acid-AMP ligase; 360,000 compounds, 0.22% hits; in the data active means inhibition above about 8.5%, passing the limit was not always enough
SSB-PriA inh: inhibitors of Klebsiella pneumoniae PriA binding to SSB C-terminal tail, primary screen, biochemical, AlphaScreen. PriA–SSB C-terminal tail interaction (Klebsiella pneumoniae). AlphaScreen SSBct-PriA binding, biotinylated peptide. inhibition, % at 33 µM. 430,000 compounds, 0.6% hits; in the data active means inhibition mostly above about 37%, no sharp cut-off; inactive means mostly below about 20%;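 further: plate controls were negative control peptide for no effect and reference peptide for full effect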
PrP UTR inh: inhibition of PrP 5' UTR reporter expression. cell-based PrP 5' UTR mRNA reporter, plate reader. inhibition, % (concentration not given with the values). 340,000 compounds, 0.35% hits; in the data active means inhibition above about 52%; further: 0 = median of the neutral control wells
PrPC surface inh: inhibitors of human cell surface prion protein PrPC, primary screen, cell-based, TR-FRET. Major prion protein (Homo sapiens), P04156. TR-FRET read-out. inhibition, % at 13.8 µM. 370,000 compounds, 0.43% hits. AID 720596, 2013; in the data active means inhibition above about 24%; further: 0% = median of the test wells and 100% = reference compound wells
Mtb UGM inh: M. tuberculosis UGM enzyme inhibitors, primary screen, biochemical, fluorescence polarization, single point; purified UGM, fluorescence polarization probe displacement; inhibition, % at 10 µM; AID 504406, 2011; 320,000 compounds, 0.06% hits; UDP-galactopyranose mutase (Mycobacterium tuberculosis (strain ATCC 25618 / H37Rv)), …; in the data active means inhibition above about 10%, passing the limit was not always enough
* = called active by the depositor; i = inactive; ? = inconclusive; / = no result shown; + = active, no number. Only some compounds are listed: those with a hit (about 1.2% of all), similar ones and a draw of the others.

SMILES | Rv3671c protease | FadD28 binding | SSB-PriA inh | PrP UTR inh | PrPC surface inh | Mtb UGM inh
CC(=O)c1cccc(S(=O)(=O)N2CCC(CSc3ccccn3)CC2)c1 | / | / | -4 | / | / | /
c1ccc(-c2nc(-c3ccccn3)nc(-c3ccccn3)n2)nc1 | -9 | -1 | -12 | 0 | -1 | 0
CC(=O)c1ccc2c(c1)C1C(Cl)C(Sc3ccccc3[N+](=O)[O-])CC1C(C(=O)O)N2 (centres undefined) | 2 | 20* | 46* | -12 | -5 | -2
O=[N+]([O-])c1cc(Cl)ccc1NCCc1ccccn1 | 6 | / | 55* | -22 | -16 | 1
Cc1ccc(NC(=S)NNC(=O)c2ccc(N3CCOCC3)c([N+](=O)[O-])c2)cc1Cl | -1 | 11* | 38* | -27 | -8 | -1
CSC(=NS(=O)(=O)c1ccc(N)cc1)NS(=O)(=O)c1cccs1 | / | 17* | -7 | -17 | -2 | /
COc1cccc(N2C(=O)NC(=O)/C(=C/c3ccc([N+](=O)[O-])s3)C2=O)c1 | -32 | 18* | 12 | -18 | 4 | 5
CC(=O)N1c2ccc(S(=O)(=O)NCCn3nc(-c4ccc(F)cc4)ccc3=O)cc2CC1C (centres undefined) | / | / | 22 | / | / | /
Cc1ccc(S(=O)(=O)n2c(C)nc3ccccc32)cc1 | 5 | 1 | -6 | -25 | -2 | -1
O=C(OC1CN(c2nc3c(Cl)cccc3s2)C1)c1ccsc1 | / | / | -18 | / | / | /
O=C(c1ccc(Br)o1)N1CCOCC1CO (centres undefined) | / | / | -2 | / | / | /
C[C@@H]1CN([C@H](C)CO)C(=O)c2cc(NS(=O)(=O)c3cn(C)cn3)ccc2O[C@@H]1CN(C)S(C)(=O)=O | 8 | 0 | -1 | -29 | 2 | 3
O=C(c1cnc2ccccn2c1=O)N1CCCc2ccccc21 | 5 | -3 | 0 | -15 | -6 | 1
Cc1cc([C@@H](O)CCNC(=O)c2ccc(Br)o2)c(C)o1 | / | / | 0 | / | / | /
C=C(C)C1CC=C(C)C(=NNc2ccccc2[N+](=O)[O-])C1 (centres undefined) | / | / | 41* | / | / | /
C#CCOCCOCCOCCNc1nc(N2CCN(C(=O)CCCCCCCCCCNC(=O)[C@@H](CCSC)n3cc(CCO)nn3)CC2)nc(N2CCN(C(=O)CCCCCCCCCCNC(=O)[C@H](CCCN=C(N)N)n3cc(C[C@@H](C)CC)nn3)CC2)n1 | -66 | 11* | 6 | -14 | / | -2
COC(=O)N1CCc2ccc(F)cc2[C@@H]1C(=O)Nc1cc(C(F)(F)F)ccc1Cl | / | / | -18 | / | / | /
COC(=O)C1CCN(C(=O)CCn2cnc3c(cnn3-c3ccc(F)cc3)c2=O)CC1 | / | / | -8 | / | / | /
COc1ccc(-c2nc(C#N)c(N3CCCC3)o2)cc1 | / | / | 23 | / | / | /
c1ccc(-c2cnc(-c3ccccn3)nn2)cc1 | 5 | -2 | 69* | -30 | -13 | -2
CCc1cccc2c(C(=O)COC(=O)c3nccnc3N)c[nH]c12 | 5 | 3 | -5 | -28 | -9 | 0
COc1ccc(-c2cc(=O)[nH]c3ccccc23)cc1 | -6 | -2 | 2 | -1 | 8 | 11*
CCc1c(C)nc2ccc(Br)cc2c1SCCC#N | -11 | -7 | -13 | -17 | 47* | 3
CC(=NN1CCN(Cc2ccc(Cl)cc2)CC1)c1ccc([N+](=O)[O-])cc1 | / | / | 44* | / | / | /
N#CCC(=O)NN=Cc1ccccc1OC/C=C/c1ccccc1 | / | / | 71* | / | / | /
SMILES | Rv3671c protease | FadD28 binding | SSB-PriA inh | PrP UTR inh | PrPC surface inh | Mtb UGM inh
Nc1ccc(Nc2ccccc2)c(S(=O)(=O)O)c1 | 5 | 81* | 15 | / | 1 | -2
O=C(NCc1ccccn1)c1ccc(Cn2c(=S)[nH]c3ccccc3c2=O)cc1 | -8 | 2 | -6 | -7 | -1 | 0
COc1cc(/C=C2\CC/C(=C\c3cc(OC)c(O)c(OC)c3)C2=O)cc(OC)c1O | -29 | ? | 11 | -6 | -44 | 17*
O=C(N/N=C/c1ccc(O)c(Br)c1)c1cc2c(ccc3ccccc32)o1 | / | -2 | / | 3 | 9 | -1
COc1cnc(-c2ccccn2)nc1Oc1cccc(C(F)(F)F)c1 | 0 | -4 | / | -5 | 0 | 3
O=C(Nc1nc(-c2ccc(Cl)c(Cl)c2)cs1)C1=COCCO1 | / | / | -9 | / | / | /
CCOC(=O)c1c(NC(=O)C2CCN(S(=O)(=O)c3ccc(F)cc3)CC2)sc2c1CCCC2 | / | / | -15 | / | / | /
CSc1ccccc1C(=O)Nc1nc2ccccc2[nH]1 | -3 | -3 | 6 | -91 | 11 | 1
COc1ccc(N2C(=O)CSC23C(=O)N(CC(=O)NCc2ccco2)c2ccccc23)cc1 (centres undefined) | / | / | -16 | / | / | /
CC(=O)Nc1ccc(C(=O)Nc2nc(-c3ccccn3)cs2)cc1 | -15 | -4 | 78* | -15 | 2 | -5
Cc1[nH]c(=O)c(C#N)c(C)c1Cc1ccc(Cl)cc1Cl | -2 | -3 | -4 | -4 | -2 | 1
CC(=O)NCCc1nc2ccccc2n1Cc1ccc(Cl)cc1 | -4 | -2 | -2 | -21 | -6 | -1
N#Cc1nc(COc2ccc(-c3ccccc3)cc2)oc1N1CCCC1 | / | / | 54* | / | / | /
Clc1ccc(OCc2nc3ccccc3[nH]2)cc1 | -7 | -4 | -9 | -64 | 1 | -2
C=CCOc1ccc(/C=C2\SC(=S)N(C(C(=O)O)c3ccccc3)C2=O)cc1 (centres undefined) | / | 14* | 3 | -22 | 3 | /
Nc1nn(S(=O)(=O)c2cccc3nsnc23)cc1-c1ccc(Br)cc1 | -3 | -3 | 42* | -18 | -11 | 0
CCCc1c(C)nc2ccccc2c1SCCC#N | -1 | -5 | 7 | -9 | -1 | 0
COC(=O)c1ccc(COc2ccc(/C=N/Nc3cccc(C(=O)O)c3)cc2)cc1 | -1 | 11* | i | -42 | -7 | 1
Cc1cc(=O)oc2c1c(C)nn2-c1nn[nH]n1 | 5 | -4 | 58* | -10 | -1 | 1
COC(=O)C1=CN(c2cccc(C)c2)C=C(C(=O)OC)C1c1cc(OC)c(O)c([N+](=O)[O-])c1 | 0 | 0 | 53* | -30 | 2 | 0
Cc1ccc2c(C)c(C(=O)N(Cc3ccc(N(C)C)cc3)C3CCS(=O)(=O)C3)oc2c1 (centres undefined) | 10 | -2 | 39* | -11 | 4 | -3
O=C(CSc1ccc(-c2nc3ccccc3[nH]2)cn1)Nc1ccc(S(=O)(=O)N2CCCC2)cc1 | -163 | 22* | 4 | -23 | -5 | 2
CCN1CCCc2cc(CCNC(=O)c3ccccc3C(F)(F)F)ccc21 | / | / | 59* | / | / | /
Cc1ccc(C(=O)Nc2nc(-c3ccccn3)cs2)cc1 | / | / | 78* | / | / | /
Brc1ccc2ccc3cccnc3c2n1 | / | / | 33 | / | / | /
SMILES | Rv3671c protease | FadD28 binding | SSB-PriA inh | PrP UTR inh | PrPC surface inh | Mtb UGM inh
Clc1cccc(Cc2c(-c3ccco3)nc3ccc(Cl)cn23)c1 | / | -6 | / | / | 6 | /
Cc1ccccc1-c1nc(C)c(CNS(=O)(=O)/C=C/c2ccccc2)s1 | / | / | -20 | / | / | /
O=C(c1cnn(-c2ccccc2)n1)N1CCS[C@H](c2ccco2)CC1 | / | / | -2 | / | / | /
CCCN1CCCc2cc(CCNC(=O)COc3ccc(OC)cc3)ccc21 | / | / | 74* | / | / | /
COc1ccc(N2CC(NS(=O)(=O)N(C)C)CC2=O)cc1OC (centres undefined) | / | / | -2 | / | / | /
COc1cccc(NS(=O)(=O)c2ccc3c(c2)C2C=CCC2C(c2ccc(C(=O)O)cc2)N3)c1 (centres undefined) | 20 | 22* | 25 | -17 | -2 | 3
COc1ccc(C)cc1S(=O)(=O)NCCc1ccc2c(c1)CCCN2C | / | / | 65* | / | / | /
Cc1cc(NC(=O)C(=O)NCC2CCN(C(C)C)CC2)c2ccccc2n1 | / | / | -9 | / | / | /
COc1cc(C(=O)Nc2ccc(C(C)=O)cc2)c(Br)c(OC)c1OC | 12 | 0 | -2 | -20 | 7 | 2
CCOc1ccc(C(=O)NN=Cc2ccc(-c3ccc(S(=O)(=O)Nc4ncccn4)cc3)o2)cc1 | / | / | -8 | / | / | /
